Broadly, the inhibition is the relative decrease from the control value, in per cent.

Screen size: about 290,000 compounds; about 3,000 (1%) were called active. Rule as the data show it: active = inhibition mostly above about 36% (no sharp cut-off); inactive = mostly below about 34%. What follows is part of a selection rich in actives, with near analogues and random picks from the rest.

This assay in a line: inhibition of NOD1-driven NF-kB reporter – cell-based, luminescence, uHTS, primary screen (AID 1578).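 Also: HEK-293T reporter cells stimulated with the NOD1 agonist gamma-tri-DAP.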 The conditions noted are these: NOD1-driven NF-kB luciferase reporter cells, at 4 µM, hits give high values. (In a reporter assay the amount or activity of a reporter protein is the signal.)
With `CCOC(=O)C1CCN(CC(O)COCc2ccccc2)CC1` (stereo not drawn), the inhibition was 34.7% (active).

For `CCN1CCN(C(=O)c2ccc(-c3nc4ccccc4s3)s2)CC1`, the inhibition is -43.4% (inactive).

Consider `Cc1ccc(-n2c(-c3ccccc3)c[n+]3c2CCc2ccccc2-3)c(C)c1`, for which the inhibition was 66% (active).

Regarding `COc1ccc(CC(=O)NC2CCN(Cc3nnnn3C(C)(C)C)CC2)cc1OC`, the inhibition was -12.7% (inactive).

As for `COc1cc2cc(CN(Cc3cccnc3)C(=O)Nc3ccccc3F)c(=O)[nH]c2cc1OC`, the inhibition was -29.7% (inactive).

As to `CN(C)Cc1nc2c([nH]1)c(=O)n(C)c(=O)n2C`, the inhibition was 1.7% (inactive).

Consider `Cc1ccc(C(=O)CSc2nnc(-c3ccccc3N)n2C)cc1`, for which the inhibition is 101% (active).

As to `C=CCNC(=S)N/N=C/c1ccc(-c2ccc(OC)cc2)o1`, the inhibition is 59.5% (active).

As for `CC1=CN2C(=N)/C(=C/c3ccc(Sc4ccc(Cl)cc4)o3)C(=O)N=C2S1`, the inhibition is 76.7% (active).

`CC(CN1CCOCC1)OC(=O)c1ccc(Br)cc1` (stereo not drawn): the inhibition is -14.8% (inactive).

Consider `CCC(c1nnc(SCC(=O)NC23CC4CC(CC(C4)C2)C3)o1)N(C)C` (stereo not drawn), for which the inhibition was -5.8% (inactive).

In the case of `Cc1cccc(NC(=S)N/N=C/c2cccn2Cc2ccc(F)cc2)c1`, the inhibition is 23.3% (inactive).

With `O=C(N/C(=C/c1ccc(Br)cc1)C(=O)N1CCOCC1)c1ccco1`, the inhibition is -24.4% (inactive).

For `Cc1cc(/C=N/Nc2nc(N)ncc2[N+](=O)[O-])c(C)n1-c1cccc(C(F)(F)F)c1`, the inhibition was -14.7% (inactive).

For the compound `COc1cc(C(=O)Nc2scc(-c3ccccc3)c2C(=O)O)cc(OC)c1OC`, the inhibition is -21.1% (inactive).

For the compound `CC(CN1C(C)CCCC1C)OC(=O)c1ccc(Cl)cc1Cl` (stereo not drawn), the inhibition was -14.9% (inactive).

On to `Cc1ccc(N/N=C(\C#N)C(=O)c2ccsc2)cc1`, for which the inhibition is -5.4% (inactive).

As for `Cc1cc(NS(=O)(=O)c2ccc(NC(=S)NC(=O)c3ccncc3)cc2)no1`, the inhibition was -4.1% (inactive).

As to `CCOc1cc(/C=C2\COc3ccccc3C2=O)ccc1OCC(=O)N(C)C`, the inhibition is 30.7% (inactive).

As to `CN(C(=O)CC1C(=O)NCCN1Cc1cccc(F)c1F)C1CCOCC1` (stereo not drawn), the inhibition was -24.4% (inactive).

`CCOC(=O)N1CCC(N(CCN(C)C)C(=S)Nc2cc(Cl)cc(Cl)c2)CC1`: the inhibition was 65.6% (active).

As to `CC[C@@]12C(=O)N(c3cccc(Br)c3)C(=O)N1[C@H](c1ccc(Cl)cc1)[C@@H]1C(=O)N(C3CCCCC3)C(=O)[C@@H]12`, the inhibition was 10.3% (inactive).

In the case of `O=S(=O)(NCCN1CCOCC1)c1ccc(-c2ccc(S(=O)(=O)NCCN3CCOCC3)cc2)cc1`, the inhibition was -11.2% (inactive).

For the compound `Cc1cc(C2=NNC(=NC3CC3)SC2)c(C)n1-c1ccccc1`, the inhibition was 98.3% (active).

Take `CCCS(=O)(=O)N1CCC(C(=O)c2cccc(C(F)(F)F)c2)CC1`: the inhibition is -5.7% (inactive).

Regarding `CCC(CC)=NNC(=O)c1ccccc1OCc1ccc(F)cc1`, the inhibition was -13.1% (inactive).

On to `COc1ccccc1NC(=S)N1CCc2cc(OC)c(OC)cc2C1`, for which the inhibition was -30% (inactive).

Consider `COc1ccc(C(=O)Nc2ccc3c(c2)C(=O)N(C)C3=O)cc1OC`, for which the inhibition is -3.5% (inactive).

As for `NC(=O)c1ccc(-c2ncc(-c3ccccc3)o2)cc1`, the inhibition is 14.6% (inactive).

Regarding `Cc1cc(C)cc(NC(=S)N2CCN(S(=O)(=O)c3ccccc3)CC2)c1`, the inhibition is -17.6% (inactive).

Take `Cc1nc2sc(-c3ccccc3)cc2c(=O)n1N`: the inhibition is 29.8% (active).

In the case of `Cc1ccc(/C=C2/SC(=S)N(CCC(=O)N3CCN(c4ccccc4)CC3)C2=O)cc1`, the inhibition was 5.7% (inactive).

With `Cc1ccc(-n2[nH]c(C)c(C=NC34CN5CN(CN(C5)C3)C4)c2=O)cc1C`, the inhibition was 9.5% (inactive).

Regarding `O=CN1CCN(C(=O)c2ccc(-c3nc4ccccc4s3)s2)CC1`, the inhibition was -25.6% (inactive).

As for `CCC(C)C(=O)Nc1cc(C(=O)OC)ccc1C(=O)OC` (stereo not drawn), the inhibition was -11.8% (inactive).

Consider `COc1ccc(CCNC(=O)CSc2nc3ccccc3o2)cc1`, for which the inhibition is -19.1% (inactive).

Turning to `Cc1cccc(C)c1-n1nnnc1S(=O)(=O)Cc1ccccc1Cl`, the inhibition is -16.2% (inactive).

Consider `CC(C)(C)n1cnc2cc(NC(=O)c3ccccc3)ccc21`, for which the inhibition was -12.2% (inactive).

With `CN1C(=O)C(C)(C)c2cc(S(=O)(=O)N(C)Cc3ccccc3)ccc21`, the inhibition was -4.1% (inactive).

With `OC1CCCN(CC(O)c2ccccc2)C1` (stereo not drawn), the inhibition is -32.3% (inactive).

As for `CC(C)c1cccc(C(C)C)c1NC(=O)Cn1c(=O)cnc2ccccc21`, the inhibition was -9.4% (inactive).

Take `CC1c2[nH]c3ccccc3c2C[C@H]2C(=O)N(CCO)CC(=O)N12` (stereo partly drawn): the inhibition was -2.7% (inactive).

On to `CCOC(=O)c1c(C)[nH]c(C)c1C(=O)CSc1nc2ccccc2c(=O)n1-c1ccc(F)cc1`, for which the inhibition is -19.8% (inactive).

In the case of `CC(=O)N1N=C(c2ccc(Cl)cc2)CC1c1ccc([N+](=O)[O-])cc1` (stereo not drawn), the inhibition is -12.3% (inactive).

`COc1ccc(CNCc2cc(OC)ccc2OC)cc1`: the inhibition is -19.6% (inactive).

Consider `O=C(Nc1sc2c(c1C(=O)O)CCCCC2)c1ccccc1`, for which the inhibition is 43.3% (inactive).

As for `N#Cc1ccc(N2CCCC2C(=O)O)c([N+](=O)[O-])c1` (stereo not drawn), the inhibition was 6.2% (inactive).

`COc1ccc(C(CC(=O)c2ccccc2)CC(=O)c2ccccc2)cc1OC`: the inhibition is -7.4% (inactive).

For `COc1cccc(C(=O)Nc2ccc(S(=O)(=O)Nc3nccc(C)n3)cc2)c1`, the inhibition is -16.6% (inactive).

As to `Cc1ccc(NC(=O)Cn2c(=O)cnc3ccccc32)cc1S(=O)(=O)N(C)C`, the inhibition was -22.2% (inactive).

As to `CCOC(=O)c1ccccc1NC(=O)CSc1ccc(-c2cccnc2)nn1`, the inhibition is 59.2% (active).

As to `O=C(c1cccs1)c1no[n+]([O-])c1C(=O)c1cccs1`, the inhibition is 98.1% (active).

Regarding `CCN1C(=O)CSc2ccc(C(=O)NCc3ccco3)cc21`, the inhibition is -21.5% (inactive).

As for `O=C(NCc1cn2ccccc2n1)c1ccco1`, the inhibition was 54% (active).

Turning to `O=C(O)c1cccc(N2C(=O)/C(=C/c3ccc([N+](=O)[O-])cc3)C=C2c2ccccc2)c1`, the inhibition was 55.4% (active).

Consider `Cc1ccccc1-c1cn(-c2ccccc2)c(=S)[nH]1`, for which the inhibition was -24.2% (inactive).

In the case of `O=C1N/C(=N/O)S/C1=C/c1cccc([N+](=O)[O-])c1`, the inhibition is -24.9% (inactive).

As for `CCCS(=O)(=O)Nc1cc(C(F)(F)F)ccc1OCCOC`, the inhibition is -0.9% (inactive).

As to `O=C(Nc1nc(-c2ccccn2)cs1)c1ccc(Br)s1`, the inhibition is 32.1% (inactive).

Regarding `CCN1CCN(Cc2ccc(NC(=O)c3ccc(C)c(NC(=O)c4nccn4C)c3)cc2C(F)(F)F)CC1`, the inhibition was 7.7% (inactive).

Consider `Cc1nc2sc3c(NCc4ccco4)ncnc3c2c2c1COC(C)(C)C2`, for which the inhibition is 20.3% (inactive).

With `COc1cc(NC(=O)c2ccc([N+](=O)[O-])o2)ccc1NC(=O)c1cccs1`, the inhibition is 9.1% (inactive).

Regarding `CCOC(=O)C(=Cc1ccc(-n2ccnc2)cc1)C(=O)OCC`, the inhibition was 45.8% (active).

On to `CCC(=O)Nc1cc2c(C)cc(=O)oc2cc1C`, for which the inhibition was -1.6% (inactive).

With `S=C(NC1CCCC1)NC1CCCC1`, the inhibition was 2.9% (inactive).

In the case of `COc1ccc(-c2[nH]ncc2CN2CCC(C(=O)N3CCOCC3)CC2)c(F)c1`, the inhibition was -28.9% (inactive).

`CC[n+]1ccccc1/C=C/c1ccc(N(C)C)cc1`: the inhibition is 40.5% (inactive).

Consider `C=CCn1c(C)cc(C2=NNC(=Nc3ccc(C)cc3)SC2)c1C`, for which the inhibition is -66.7% (inactive).

Turning to `CN(C)C1(CN=Cc2cc(Cl)cc([N+](=O)[O-])c2O)CCCCC1`, the inhibition is -19% (inactive).

Regarding `COc1ccc(OCC(=O)N2CCc3ccccc3C2)cc1`, the inhibition is -21.2% (inactive).

As to `CCNC(=S)N1CCN(c2ccc([N+](=O)[O-])cc2)CC1`, the inhibition was 16% (inactive).

For `Cc1ccc2c(c1)C(=O)CC(c1ccc3c(c1)OCCO3)O2` (stereo not drawn), the inhibition is -0.6% (inactive).

As to `COc1ccc(Br)cc1C1CC(=O)C(C)C(c2cc(Br)ccc2OC)N1` (stereo not drawn), the inhibition was -12% (inactive).

With `CCOC(=O)c1ccc(NC(=O)CN2C(=O)C(CC)SC(CC)C2=O)cc1` (stereo not drawn), the inhibition is -15.5% (inactive).

With `COc1ccc(S(=O)(=O)Nc2cccc(S(=O)(=O)N3CCCCCC3)c2)cc1`, the inhibition is -27% (inactive).

Regarding `COc1ccc(OC)c(C(=O)NC2CC(C)(C)Cc3c2cnn3-c2ccccc2)c1` (stereo not drawn), the inhibition was 53.9% (active).

Turning to `CCC(CO)[n+]1c(C)cc(/C=C2\Sc3ccccc3N2Cc2ccccc2)cc1C` (stereo not drawn), the inhibition is 75.9% (active).

Take `COC(=O)C1C2C=CC3(CN(c4cccc(C)c4)C(=O)C13)O2` (stereo not drawn): the inhibition was -25.9% (inactive).

Turning to `CCCCCCC1CC(=O)NC(=O)N1` (stereo not drawn), the inhibition is 45.3% (active).

For `CC(=O)NC1=C(NC2CCS(=O)(=O)C2)C(=O)c2ccccc2C1=O` (stereo not drawn), the inhibition was -32.3% (inactive).

For the compound `CCOC(=O)c1c(CCl)nc2ccccc2c1-c1ccccc1`, the inhibition is 19.7% (inactive).

In the case of `CC(C)C1Cc2c(sc3[nH]c(=S)n(Cc4ccccc4)c(=O)c23)CO1` (stereo not drawn), the inhibition is 92.4% (active).

As for `COCCCNC(=O)CCN1C(=O)COc2ccccc21`, the inhibition was 9.8% (inactive).

On to `O=C(/C=C\Nc1ccc2c(c1)OCO2)c1ccccn1`, for which the inhibition is 70.6% (active).

For the compound `Cc1ccc(CNS(=O)(=O)c2ccc3c(c2)NC(=O)C(C)S3)cc1` (stereo not drawn), the inhibition was 16.1% (inactive).

`CCOC(=O)c1ccccc1Nc1cn(C(C)=O)c2ccccc12`: the inhibition is -3.8% (inactive).

Consider `CCc1oc2ccccc2c1C(=O)c1cc(Br)c(O)c(Br)c1`, for which the inhibition was 87.3% (active).

Regarding `O=C(NC(=S)NCCc1ccccc1)c1ccco1`, the inhibition was -69.5% (inactive).

As to `CCOCCCNC(=S)N1CCN(CC)CC1`, the inhibition was -22.2% (inactive).

Turning to `Cn1c(-c2ccc(F)cc2)cnc1SCC(=O)N1CCCCC1`, the inhibition is -31.8% (inactive).

For the compound `CN1C=CC(=C2C(=O)c3ccccc3C2=O)C=C1`, the inhibition is -58.3% (inactive).

On to `CNc1ccccc1C(C)(C)c1cc(-c2cccc(OC)c2)no1`, for which the inhibition is 53.1% (active).

For the compound `CCN(CC)S(=O)(=O)c1ccc2oc(C(=O)NCCCN3CCOCC3)c(C)c2c1`, the inhibition was -9.1% (inactive).

`Cn1c(=O)n(C)c2cc(/C=N/NC(=O)c3ccc(Cl)cc3)ccc21`: the inhibition was -11.1% (inactive).

As for `COc1cc(C(=O)NCCCc2nc3ccccc3n2Cc2cc(C)ccc2C)cc(OC)c1OC`, the inhibition was 68.1% (active).

On to `CCOc1cc(/C=C(/NC(C)=O)C(=O)O)cc(Cl)c1OCc1cccc(Br)c1`, for which the inhibition is -9.8% (inactive).

Take `CC(C)(CO)NS(=O)(=O)c1ccc2c(c1)oc(=O)c1cc(S(=O)(=O)NC(C)(C)CO)ccc12`: the inhibition is -6.5% (inactive).

With `CCOC(=O)C1CCCN(Cc2cn[nH]c2-c2ccc(F)cc2F)C1` (stereo not drawn), the inhibition was -31.8% (inactive).

For the origin of these results see PubChem BioAssay AID1578 (Sanford-Burnham Center for Chemical Genomics, 2009).
